Screening data: PubChem, several laboratories
In the library only some 3.2% were active in any assay of this set; here they are far more common.
NRP1-CendR mod = modulators of CendR peptide binding to NRP-1, primary screen, biochemical, fluorescence polarization, uHTS. Neuropilin-1 (Homo sapiens), O14786. FAM-RPARPAR peptide binding to NRP-1. inhibition, % at 25 µM. 360,000 compounds, 0.85% hits. AID 602438, 2012;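 active means inhibition or corrected inhibition above about 18%, plus a signal ratio from 0.5 to 1.5, limit read from the data, passing the limit was not always enough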
MEKK2 WT-MEK5 = modulators of MEK5 binding to wildtype MEKK2, primary screen, biochemical, multiplex bead flow cytometry, Alexa488-MEK5; Alexa488-MEK5 binding to MEKK2 WT; actives lie on both sides; AID 1531, 2009; binding response (% of control), % at 10 µM; 290,000 compounds, 1.1% hits; in the data active means binding response below about 67% or above about 130%
SKN-1 block = suppressors of acrylamide-induced Pgst-4::GFP reporter in worms, primary screen, SKN-1 inhibitor project, whole organism, uHTS, GFP/RFP fluorescence ratio, strain VP596 | C. elegans VP596 Pgst-4::GFP/RFP ratio, 24 h | inhibition, % at 21.8 µM | 360,000 compounds, 0.49% hits;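 active means interference check ratio from 0.5 to 1.5 plus GFP to RFP signal ratio inhibition reaching or exceeding a fixed threshold, cut at about 30% in these data, passing the limit was not always enough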
MEKK2mut PB1 HTS = MEK5 binding signal on mutant MEKK2 PB1, primary screen, biochemical, multiplex bead flow cytometry, Alexa488-MEK5; Alexa488-MEK5 binding to MEKK2 mutant; percent response, % at 10 µM; 290,000 compounds, 0.35% hits; in the data active means percent response above about 24%, passing the limit was not always enough
MEKK3 PB1 HTS = modulators of MEKK3-MEK5 PB1 binding, primary screen, biochemical, wildtype MEKK3, multiplex bead flow cytometry, Alexa488-MEK5 | 290,000 compounds, 1.4% hits | Mitogen-activated protein kinase kinase kinase 3 (Homo sapiens), Q99759 | binding response (% of control), % at 10 µM | bead-based flow cytometry, Alexa488-MEK5 binding to MEKK3; actives lie on both sides; 0 = blocked by unlabeled MEK5, 100 = vehicle;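 active means binding response more than 3 SD above or below the average of its plate-row segment, actives on both sides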;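 further: Alexa488 bead fluorescence after subtracting the streptavidin-only scavenger bead signal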
MEKK2wt confirm = modulators of MEK5 binding to wildtype MEKK2, confirmation, biochemical, single concentration, multiplex bead flow cytometry; shares compounds with MEKK3 PB1 HTS; Alexa488-MEK5 binding to MEKK2 WT; actives lie on both sides; binding response (% of control), % at 10 µM; 5,900 compounds, 2.4% hits; AID 1892, 2009; in the data active means binding response below about 16% or above about 210%; inactive means in between
MEKK2mut confirm = mutant MEKK2 PB1-MEK5 binding signal retest – biochemical, single concentration, multiplex bead flow cytometry, confirmation; Alexa488-MEK5 binding to MEKK2 mutant; shares compounds with MEKK3 PB1 HTS; 5,900 compounds, 2% hits; percent response, % at 10 µM; in the data active means percent response mostly above about 71%, no sharp cut-off; inactive means mostly below about 38%;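 further: higher means compound restores mutant binding toward wildtype level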
MEKK3-MEK5 inh = MEKK3 wild-type PB1 binding to MEK5, inhibitors, confirmation, biochemical, bead multiplex flow cytometry, single concentration, wildtype. shares compounds with MEKK3 PB1 HTS. Alexa488-MEK5 binding to MEKK3; hits give low values. binding response (% of control), % at 10 µM. 5,900 compounds, 1.8% hits. AID 1894, 2009;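 active means binding response below 72% of control, or above a set upper limit, though filed actives all read lower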;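 further: 100% = DMSO only wells and 0% = binding blocked by excess unlabeled MEK5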
Starred values were filed as active, the others as inactive; x = no result given; [ ] = dose if it differs, or a comment.

SMILES	NRP1-CendR mod	MEKK2 WT-MEK5	SKN-1 block	MEKK2mut PB1 HTS	MEKK3 PB1 HTS	MEKK2wt confirm	MEKK2mut confirm	MEKK3-MEK5 inh
Cc1ccc(C)c(S(=O)(=O)N2CCN(C(=O)CCC(=O)c3cc(C)sc3C)CC2)c1	-9	x	-8	x	x	x	x	x
COc1cc(C(C(=O)NC(C)(C)C)N(Cc2ccc3c(c2)OCO3)C(=O)c2cnccn2)cc(OC)c1OC (stereo not drawn)	7	58	7	-14	40*[inhibitor]	101	-2	100
CCCCNC(=O)C1(C)CCC(=O)N1C1CCN(Cc2ccccc2)CC1 (stereo not drawn)	1	x	10	x	x	x	x	x
Cc1nc(CN(C)c2ncnc3ccc(-c4ccc5c(c4)OCO5)cc23)cs1	-8	x	3	x	x	x	x	x
N#CCCSCc1ccc2oc(C(=O)O)cc2c1	1	0.0*[inhibitor]	17	-45	2.0*[inhibitor]	109	9	109
COc1cc(S(=O)(=O)N(Cc2cccnc2)Cc2ccco2)ccc1-n1cnnn1	-1	86	4	-12	80*[inhibitor]	149	28	111
Cc1cccc(Nc2nc(NCc3ccco3)c3ccccc3n2)c1	-10	145*	21	14	106	191	57	106
CCN(C(=O)CSc1ncccc1C(=O)Oc1cccc([N+](=O)[O-])c1)c1cccc(C)c1	-6	107	-4	1	138*	101	1	104
Cc1cccc(C)c1NC(=O)CN(C)C(=O)c1ccc2nc[nH]c2c1	1	x	15	x	x	x	x	x
CN1CCN(NC(=O)c2cc(-c3ccc(Cl)s3)nc3ccccc23)CC1	-3	113	5	3	101	x	x	x
COC(=O)c1cc(NC(=O)c2cc(C(C)(C)C)nn2Cc2ccc(F)cc2)ccc1N1CCOCC1	1	130	1	32	133*	103	-2	103
NC(=O)Cn1c(=O)n(-c2ccccc2)c(=O)c2oc3ccccc3c21	7	95	-5	-6	103	x	x	x
O=S1(=O)N[C@@H](c2ccccc2)COc2cc(Br)ccc21	-16	x	20	x	x	x	x	x
CN(C)c1ccc(NC(=O)C2C3C=CC(C3)C2C(=O)O)cc1 (stereo not drawn)	2	98	24	-4	97	x	x	x
N=c1n(Cc2ccccc2)c2ccccc2n1CC(O)COc1ccc(Cl)cc1Cl (stereo not drawn)	18	220*	18	63*	111	172	30	97
O=C(CCN1C(=O)C2CC=CCC2C1=O)Nc1ccc(S(=O)(=O)N2CCCCC2)cc1 (stereo not drawn)	-14	x	7	x	x	x	x	x
Cc1nnc(NCc2n[nH]c(=O)c3ccccc23)c2ccccc12	-11	41*[inhibitor]	-1	-6	31*[inhibitor]	95	-2	93
COc1cc2[nH]c(=O)n(CCC(=O)N3CC=C(c4ccccc4)CC3)c(=O)c2cc1OC	6	100	-9	-2	97	x	x	x
COc1ccc2c(c1)c1ncn(CCN3CCCC3)c(=O)c1n2C	-19	102	5	0	102	x	x	x
CCCC(CCC(=O)Nc1ccc(C(=O)OC)cc1)C(=O)O (stereo not drawn)	15	124	-20	13	125*	98	-3	101
